Screening results: PubChem, several laboratories
Most compounds without a hit are left out; they make up all but 2.2% or so of the library.
aSyn 5UTR inh – 5' untranslated region of α-synuclein, MLPCN primary screen | alpha-synuclein 5'UTR reporter, inhibitor activity | inhibition, % (tested at 7.5 µM) | hit rate 0.82% among 300,000; in the data active means inhibition above about 60%; inconclusive means no clear call, values can overlap the other calls;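 further: H4 neuroglioblastoma cells stably carrying SNCA 5'UTR luciferase fusion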
BaF3 tox – reduces parental Ba/F3 cell viability, JAK2V617F counter-screen; inhibition, % at 5.6 µM; hit rate 1.1% among 220,000; CellTiter-Glo ATP luminescence; AID 1486;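 active means inhibition above a per-campaign cutoff, the mean inhibition of all tested compounds plus 3 SD, cut at about 27% in these data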
IEC-6 tox – kills IEC-6 intestinal cells in KLF5 counter-screen; IEC-6 cytotoxicity, luminescence viability; inhibition, % at 5 µM; hit rate 0.78% among 290,000; AID 1825; in the data active means inhibition above about 22%
KLF5 inhibitor – inhibitors of KLF5 expression; DLD-1 KLF5 promoter-luciferase reporter, luminescence; inhibition, % at 5 µM; hit rate 0.23% among 290,000;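 active means inhibition above a per-plate limit of that plate's mean compound inhibition plus 3 SD, cut at about 60% in these data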;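 further: higher means less KLF5 promoter-driven luciferase light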
APP transl inh – APP translation inhibition. SH-SY5Y APP 5'UTR-luciferase reporter, luminescence. inhibition, % at 2 µM. hit rate 0.82% among 190,000. AID 1285;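 active means inhibition above a set limit, derived from the sample mean plus 3 SD, cut at about 45% in these data; inconclusive means one replicate passes the limit while the other fails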
Ba/F3 V617F tox – lowers viability of Ba/F3 cells expressing EpoR and JAK2V617F; ATP luminescence; hit rate 1.1% among 220,000; inhibition, % at 5.6 µM;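 active means inhibition above the campaign mean plus 3 SD over all tested compounds, cut at about 24% in these data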;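 further: cytokine-independent growth of Ba/F3 cells driven by EpoR plus mutant JAK2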
A number is an active result; - = inactive; ? = inconclusive; . = no result given.

SMILES	aSyn 5UTR inh	BaF3 tox	IEC-6 tox	KLF5 inhibitor	APP transl inh	Ba/F3 V617F tox
Cc1ccc(C(=O)C(C(=O)/C=C/c2ccccc2)=C2SCCCS2)cc1	-	-	-	-	-	-
Oc1ccc(/C=N/N2CCN(C3c4ccccc4-c4ccccc43)CC2)cc1	-	-	-	-	.	-
Cc1cc(C)c(C(=O)N2CCC(N3CCC(C(=O)NC(C)C)CC3)CC2)o1	-	.	-	-	.	.
Cc1ccc(NC(=O)CSC(C)C(=O)OCC(=O)N2CCN(C(=O)c3ccco3)CC2)cc1 (configuration not stated)	-	.	.	.	.	.
Nc1nn(-c2ccccc2)c(N)c1N=Nc1ccc2c(c1)OCO2	-	64.4	57.9	-	-	77.6
O=C(Nc1ccc(NC(=O)c2ccccc2Cl)nc1)c1ccncc1	-	90	-	-	-	-
CC(=O)c1sc(Nc2nc(C)cc(C)n2)nc1C	-	-	-	-	83	-
C/C(CC(=O)Nc1ccccn1)=N\NC(=O)c1ccccc1O	71.0	.	-	-	.	.
Cc1sc(N/N=C/c2cc([N+](=O)[O-])ccc2O)nc1-c1ccccc1	-	-	-	-	50	-
Cc1ccc(OCCn2c(NC(=O)c3ccco3)nc3ccccc32)cc1	67	-	-	-	-	-
COc1ccc(-c2csc(NC(=S)NC(=O)/C=C/c3ccco3)n2)cc1Br	90.7	-	-	-	.	-
O=C(Cn1cnc2ccccc21)Nc1ccc(SC(F)F)cc1	-	49.9	-	-	-	35.8
CSc1ccccc1NC(=O)c1csc(C)c1	-	.	-	-	.	.
CCOC(=O)C1=C(Cc2ccc(OC)cc2)C(=O)c2ccccc2C1=O	.	-	-	-	72.3	-
CCC(NC(=O)C1C2C=CC(C2)C1C(=O)O)c1ccc(C)cc1 (configuration not stated)	-	.	-	-	.	.
CC12Cc3ccc4ccccc4c3C=C1C[N+](C)(C)C2 (configuration not stated)	-	40	-	-	-	27
COc1ccc(CCNC(=O)CCNC(=O)c2ccccc2Cl)cc1	-	.	-	-	.	.
O=C(N/N=C/c1ccc(O)cc1)c1cccc(C(F)(F)F)c1	-	-	-	-	-	-
O=c1ccc2cc(S(=O)(=O)Nc3ccc(Br)cc3)ccc2o1	-	.	-	-	.	.
COc1cccc(/C=N/Nc2ncnc(Cl)c2N)c1O	89	-	-	-	78	-
O=[N+]([O-])c1ccc(CN2CCOCCOCCN(Cc3ccc([N+](=O)[O-])cc3)CCOCC2)cc1	-	-	-	-	-	-
COC(=O)/C=C/c1ccccc1S(=O)(=O)N(Cc1ccccc1)Cc1ccco1	89.4	.	.	.	.	.
CN1/C(=C\C=Nc2ccc3ccccc3c2)C(C)(C)c2ccccc21	.	41.8	-	-	-	47.9
CC(=O)c1c(C)[nH]c(C(=O)Nc2nc(-c3ccc(Cl)cc3)cs2)c1C	-	-	-	-	-	-
COc1ccc(/C=N/Nc2nnc(C)n2N)cc1OC(C)=O	-	.	-	-	.	.
SMILES	aSyn 5UTR inh	BaF3 tox	IEC-6 tox	KLF5 inhibitor	APP transl inh	Ba/F3 V617F tox
CC1=NNC(=O)/C1=C\c1cn(-c2ccccc2)nc1-c1ccc(Cl)cc1	98.4	-	-	-	-	-
Cc1ccc2c(CN(C)Cc3cccc(F)c3)cc(=O)oc2c1	-	.	-	-	.	.
CN1Cc2c(N3CCOCC3)nc3sc(C(=O)c4ccc(Br)cc4)c(N)c3c2CC1(C)C	105	-	-	-	.	-
CCN(CC)c1ccc(NC(=O)CCCCC(=O)Nc2ccc(N(CC)CC)cc2)cc1	63	.	.	.	.	.
Cc1nn2cc(-c3ccccc3)nc2[nH]c1=O	-	-	-	-	-	-
COc1cccc(OC)c1C(=O)NC(=S)N1CCCCC1c1cccnc1 (configuration not stated)	-	.	-	-	.	.
Cc1ccc(Cl)cc1N1CCN(C(=S)NCCc2ccccc2)CC1	-	-	-	-	-	-
CCc1ccc(/C=N/NC(=O)c2cc(-c3ccncc3)nc3ccccc23)s1	83	-	-	-	91	-
CC(C)c1ccc(/C=N/NC(=O)c2ccccc2Cl)cc1	-	-	-	-	61	-
C/C(=N\NC(=O)c1ccccc1)c1nc2ccccc2n1C	62	-	-	-	-	-
Cc1nc2nc3c(c(=O)n2[nH]1)CCC3	-	-	-	-	-	-
